# nsP2pro primary: inhibitors of chikungunya virus nsP2 protease. Q8JUX6. FRET peptide cleavage, nsP2pro, fluorescence 1 h. Potency, µM (series often up to 24.9 µM), for the others: top-dose activity change, negative = inhibition, usual class: inhibitors. hit rate 1.1% among 31,000; note: nearly all actives have a fitted effect of over 60% in size
#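 FRET cleavage of 2.5 uM peptide 2 by 150 nM CHIKV protease domain at pH 8.0 (Tris, Tween 20). Compounds at 7 concentrations (up to 25 uM) preincubated 15 min. Fluorescence read after 1 h at room temperature.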
# nsP2 cell sec: secondary cell-based test for CHIKV nsP2 protease inhibitors; cell-based CHIKV nsP2 protease reporter assay; Potency, µM (titrated, usually from 51.1 µM), inactives show at the highest dose activity change, negative = inhibition, hits mostly inhibitors; hit rate 10% among 450; AID 1964100; shares compounds with nsP2pro primary; note: nearly all actives have a fitted effect of over 70% in size
# Target sequence (Q8JUX6 220-798 limits assumed): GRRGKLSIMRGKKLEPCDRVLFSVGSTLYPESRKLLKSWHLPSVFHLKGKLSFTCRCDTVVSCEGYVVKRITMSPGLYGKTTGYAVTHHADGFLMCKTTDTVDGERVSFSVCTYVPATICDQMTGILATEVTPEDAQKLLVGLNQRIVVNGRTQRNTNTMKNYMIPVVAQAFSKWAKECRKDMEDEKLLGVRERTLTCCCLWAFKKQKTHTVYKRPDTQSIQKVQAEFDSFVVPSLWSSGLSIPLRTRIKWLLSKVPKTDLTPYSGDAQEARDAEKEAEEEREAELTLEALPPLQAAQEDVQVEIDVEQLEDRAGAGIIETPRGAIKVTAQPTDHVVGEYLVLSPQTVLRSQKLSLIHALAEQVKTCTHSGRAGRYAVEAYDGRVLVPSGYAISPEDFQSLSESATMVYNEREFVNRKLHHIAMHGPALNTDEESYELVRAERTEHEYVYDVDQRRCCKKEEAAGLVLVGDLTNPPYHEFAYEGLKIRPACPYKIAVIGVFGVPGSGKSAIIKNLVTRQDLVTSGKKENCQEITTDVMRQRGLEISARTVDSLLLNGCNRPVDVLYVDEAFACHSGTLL
# CHIKV NSP2 FL: inhibits full-length CHIKV NSP2 enzyme. Potency, µM (titrated, usually from 50.7 µM), inactives show at the highest dose activity change, negative = inhibition, hits mostly inhibitors. hit rate 39% among 410. Full-length CHIKV NSP2 protease enzymatic counterscreen. shares compounds with nsP2pro primary. AID 1964101; note: nearly all actives have a fitted effect of over 65% in size
# Furin counterscr: selectivity counter-screen for CHIKV nsP2 protease inhibitors: human furin | hit rate 6% among 410 | shares compounds with nsP2pro primary | Recombinant human furin enzymatic counterscreen, fluorogenic substrate | Potency, µM (doses to about 50.6 µM), for inactives: at the highest dose activity change, negative = inhibition, hits mostly inhibitors
# NS23 peptide cs: blocks CHIKV nsP2 protease cleavage of endogenous NS2/3 peptide; shares compounds with nsP2pro primary; hit rate 34% among 410; Potency, µM (highest dose often 51 µM), for inactives: at the top dose activity change, negative = inhibition, actives largely listed as inhibitors; Purified CHIKV nsP2 protease, endogenous NS2/3 peptide cleavage; note: nearly all actives have a fitted effect of over 55% in size
# Papain counter: selectivity counter-screen for CHIKV nsP2 protease inhibitors: papain; AID 1964104; hit rate 5% among 410; shares compounds with nsP2pro primary; Potency, µM (titrated, usually from 51 µM), for inactives: top-dose activity change, negative = inhibition, usual class: inhibitors; purified papain protease activity, enzymatic inhibition
# nsP2pro conf qHTS: confirmation of CHIKV nsP2 protease inhibitors; AID 1964105; Potency, µM (doses to about 25.5 µM), for the others: at the highest dose activity change, negative = inhibition, usual class: inhibitors; hit rate 43% among 410; CHIKV nsP2 protease enzymatic activity, qHTS; shares compounds with nsP2pro primary; note: nearly all actives have a fitted effect of over 75% in size
# HCV NS3 counter: inhibits HCV NS3/4A protease in an nsP2pro selectivity counterscreen. shares compounds with nsP2pro primary. HCV NS3/4A protease biochemical counterscreen. Potency, µM (series often up to 50.9 µM), usual class: inhibitors. hit rate 20% among 410. AID 1964106; note: nearly all actives have a fitted effect of over 55% in size
# * hit, by the source's call; i = inactive; ? = inconclusive; [ ] = dose if it differs, or a comment. Many of the other results were omitted from the sample, so hits are more common in it than they were. Calls come from the whole dose curve. % is set by controls: 0 for no effect and ±100 for the full control effect; potency is the fitted concentration of half-maximal effect.
SMILES,nsP2pro primary,others
COc1ccc(NC(=O)CN2C(=O)N/C(=C\c3cccn3-c3ccc(C(=O)NC#N)cc3)C2=O)cc1,i,
CC(C)=CCC/C(C)=C/CC/C(C)=C/CC/C(C)=C/CC1=C(C)C(=O)c2ccccc2C1=O,-27%,
O=C1CCc2cc(S(=O)(=O)Nc3ccc(F)c(Cl)c3)c(F)cc2N1,-7%,
Cc1ccc2nc(NC(=O)c3cccn(Cc4ccccc4F)c3=O)sc2c1,-13%,
C=C1C(=O)O[C@H]2[C@H]1[C@@H](OC(=O)/C(C)=C\C)C[C@]1(C)O[C@@H]1[C@H]1O[C@H]1C(=C)[C@H]2O,-4%,
Cc1cc(C(=O)N2CCc3ncnc(N4CCOCC4)c3CC2)n(C)n1,-3%,
COCCNC(=O)c1cc2c(Cl)nc3ccc(C)cc3c2s1,13%,
COc1ccc2c(c1O)OC(C)(C)c1c-2ccc2c1C(=O)N(c1ccc(C(=O)c3ccccc3)cc1)C2=O,47%,
Cc1cccc(N2CCN(C(=O)c3ccc(NC(=O)c4nsc5ccccc45)cc3)CC2C)c1 (stereo not drawn),3%,
O=C(CC(c1ccccc1)c1ccccc1)N1CCN(C(c2ccccc2)c2ccccc2)CC1,8%,
COC(=O)N1CCCCC1C(=O)N1CCC2(CC1)c1nc[nH]c1CCN2C (stereo not drawn),-11%,
C/C=C(\C)C(=O)OC1C[C@@]2(COC(C)=O)O[C@H]2/C=C\[C@@]2(C)O[C@@H]2[C@H]2OC(=O)C(COC(C)=O)=C12 (stereo partly drawn),3.4µM*,nsP2 cell sec=0%[17.6 µM];CHIKV NSP2 FL=?;Furin counterscr=-8%[17.3 µM];NS23 peptide cs=?;Papain counter=-9%[17.2 µM];nsP2pro conf qHTS=3.5µM*;HCV NS3 counter=?
CCOc1ccc(C(=O)Nc2ccc3nc(SCC(=O)N4CCCC4)sc3c2)cc1,-11%,
COc1ccc(-n2ncc3c2CCCC3NC(=O)c2ccc3ncccc3c2)cc1 (stereo not drawn),?,nsP2 cell sec=21µM*;CHIKV NSP2 FL=?;Furin counterscr=-4%;NS23 peptide cs=-14%;Papain counter=-9%;nsP2pro conf qHTS=6%;HCV NS3 counter=?
Cc1cccc(NC(=O)CSc2nc3ccccc3nc2N2CCC(C)CC2)c1,-15%,
Cc1ncc(CNC(=O)N(CCCl)N=O)c(N)n1,-2%,
CC(=O)OC(CSC1CCC(=O)OC(C)CCC(=O)C1)C(=O)O (stereo not drawn),?,nsP2 cell sec=6%[33.5 µM];CHIKV NSP2 FL=-5%[33.5 µM];Furin counterscr=-5%[33.5 µM];NS23 peptide cs=-11%[33.5 µM];Papain counter=-11%[33.5 µM];nsP2pro conf qHTS=?;HCV NS3 counter=?
Cc1cc(C)nc(NC(=C(C#N)C#N)N2CCN(c3cccc(C(F)(F)F)c3)CC2)c1,-12%,
Cc1cc(C)nc(NC(=S)N2CCN(c3ccc(C(=O)O)cc3)CC2)c1,-4%,
Cc1nonc1Cc1nc(C2CCOCC2)nn1CC1COCCO1 (stereo not drawn),i,
Cc1ccc(OCCC2CCN(C(=O)c3cc(CN4CCOCC4)on3)C2)cc1 (stereo not drawn),2%,
O=C(O)CC1NCCNC1=O (stereo not drawn),4%,
CC(C)Sc1ncc(Cl)c(C(=O)Nc2ccc(S(=O)(=O)N(C)c3ccccc3)cc2)n1,-17%,
COc1cccc(CN2CCOCCNC(=O)CC2)c1,-12%,
CC(=O)O[C@@H]1[C@H](O[C@@H]2O[C@H](CO)[C@@H](O)[C@H](O)[C@H]2O)[C@@H](O[C@@H]2O[C@@H](C)[C@H](O)[C@@H](O[C@@H]3O[C@H](CO)[C@@H](O)[C@H](O)[C@H]3O)[C@H]2O)[C@H](OC(=O)[C@]23CCC(C)(C)C[C@H]2C2=CCC4[C@@]5(C)C[C@H](O)[C@H](O[C@@H]6O[C@H](C(=O)O)[C@@H](O)[C@H](O)[C@H]6O)[C@@](C)(C(=O)O)C5CC[C@@]4(C)[C@]2(C)CC3)O[C@@H]1C (stereo partly drawn),-11%[5.1 µM],
COc1cc(/C=C/C(=O)O)ccc1O,13%,
CC1CCN(C(=O)C[C@@H]2c3nc(NC(=O)CC(C)(C)C)sc3C[C@@H]3[C@](C)(CO)[C@H](O)CC[C@]32C)CC1,3%,
Cc1ccccc1CSc1ncc(Cl)c(C(=O)NCc2ccccc2)n1,67%,
